# Measurements from PubChem BioAssay (NCATS).
# Inconclusive results are not listed. Unmarked numbers belong to inactive results. Active and inactive are the calls of the source. The call rests on the fitted dose curve; in most records, active means well fitted inhibition curve with a large enough effect; inconclusive means small, poorly fitted or top-dose-only effect; inactive means flat fitted curve, though single readings scatter. *1 amine or outer side, *2 acyl side, *3 side chain or, on linkers, in order; H or OH if unused. Where a SMILES comes first, the peptide text is derived from it. [ ]: non-standard residue; d: D form. X4 = CC(C)=CCc1cc(C(O)C(N[*:1])C(=O)[*:2])ccc1O
# System: KB-3-1
# Test: Cytotoxic Profiling of Annotated Libraries Using Quantitative High-Throughput Screening (AID 1296008); further: nearly all actives have a fitted effect of over 60% in size
# Details: Five cell lines viability, CellTiter-Glo ATP luminescence, 48-72 h; max response: active compounds read low
# In short: (§1)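 Cytotoxicity was measured as CellTiter-Glo ATP luminescence, read after 10 min at room temperature. Compound treatment of the cells lasted 48 or 72 hr at 37 degrees Celsius in a qHTS format.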
# On the % scale 0 is the no-effect control and ±100 the full control effect; potency means the concentration at half of the fitted maximal effect.
Structure (SMILES),max response [%],Potency,outcome
O=C(NCc1cccc(O)c1)c1cc2cc(F)ccc2[nH]1,-5.86,,
CCOc1cc(CC(=O)NC(CC(C)C)c2ccccc2N2CCCCC2)ccc1C(=O)O (centres undefined),-3.75,,
CC1(C)CC2C(C1)C(C)(O)C13CC1(COC3=O)C2O (centres undefined),-11,,
NC1(C(=O)NC(CCO)c2ccc(Cl)cc2)CCN(c2ncnc3[nH]ccc23)CC1 (centres undefined),-13.8,,
COC(=O)c1ccnc(-c2cc(C(=O)NCCc3ccccc3)ccn2)c1,1.93,,
COc1cc(OC)c(/C=C/S(=O)(=O)Cc2ccc(OC)c(NCC(=O)O)c2)c(OC)c1,,206 nM (active),
COC(=O)c1cc(OC)cc(OC)c1C(=O)c1c(OC)cc2c(c1O)C1CCCC(C)(O2)O1 (centres undefined),,,inactive
O=C(O)CC1CCC(c2ccc(-c3ccc4nc(C(=O)NCc5ccc(OC(F)(F)F)cc5)cn4c3)cc2)CC1 (centres undefined),-0.0408,,
COc1cc2occc2c(O[C@@H]2O[C@H](CO)[C@@H](O)[C@H](O)[C@H]2O)c1CCC(=O)O,,,inactive
O=C(Nc1nc2ccccc2n1CCc1ccccc1)c1ccccc1,5.59,,

# System: NIH3T3
# Test: as above
# Details: Five cell lines viability, CellTiter-Glo ATP luminescence, 48-72 h; max response: active compounds read low
# In short: as §1
Structure (SMILES),outcome,max response [%],Potency
Cn1nnc(-c2ccc(-c3ccc(N4C[C@H](CO)OC4=O)cc3F)cn2)n1,inactive,,
CC(=O)OC1CC2C3(C)CCC(OC(=O)CC(=O)O)C(C)(C)C3CCC2(C)C2(C)CCC(C3(C)CCC(=O)O3)C12 (centres undefined),,2.16,
COc1cc(O)cc(/C=C/c2ccc(O[C@@H]3O[C@H](CO)[C@@H](O)[C@H](O)[C@H]3O)cc2)c1,,4.58,
O=S(=O)(c1ccccc1)c1cnc2c(N3CCNCC3)cccc2c1,,-14.1,
CC(C)c1cc(C(=O)N2CC[C@H](NC(=O)C3CC3)C2)n[nH]1,,-25.5,
CC(=O)OC1C(O)CC2(C)C(CCC(C)C23Cc2c(O)cc(CO)c(C=O)c2O3)C1(C)C (centres undefined),inactive,,
COC(=O)CC(C)(O)CC(=O)OCc1ccc(O[C@@H]2O[C@H](CO)[C@@H](O)[C@H](O)[C@H]2O)cc1 (some centres undefined),,-2.06,
CC(Cc1cc2c(c(C(N)=O)c1)N(CCCO)CC2)NCCOc1ccccc1OCC(F)(F)F (centres undefined),,2.09,
O=C1CCC=CC1(O)C(=O)OCc1ccccc1O[C@@H]1O[C@H](CO)[C@@H](O)[C@H](O)[C@H]1O (some centres undefined),,-27.2,
Cc1ccccc1C#Cc1ccc(CCC(=O)O)cc1,,-10.2,
C=C1C(O)CC2C(C(=O)O)=COC(O[C@@H]3O[C@H](COC(=O)/C=C/c4ccc(O)cc4)[C@@H](O)[C@H](O)[C@H]3O)C12 (some centres undefined),,-4.95,
O=C(OC1C=C(CO)C2C(OC3OC(CO)C(O)C(O)C3O)OC=CC12)c1ccc(O)cc1 (centres undefined),inactive,,
COC(=O)CC(O)CC(O)/C=C/c1c(C)ccc2c1C(O)CC(C)C2 (centres undefined),inactive,,
COc1cc(O)c2c(c1)C1=C[C@H](O)[C@@H](O)C[C@]1(C)OC2=O,inactive,,
CC(C)c1ccc(CO)cc1O[C@@H]1O[C@H](CO)[C@@H](O)[C@H](O)[C@H]1O,inactive,,
CC(=O)O[C@@H]1[C@H](O)[C@@H](O[C@@H]2O[C@@H](C)[C@H](O[C@@H]3OC[C@@H](O)[C@H](O[C@@H]4OC[C@@H](O)[C@H](O)[C@H]4O)[C@H]3O)[C@@H](O[C@@H]3O[C@H](CO)[C@@H](O)[C@H](O)[C@H]3O)[C@H]2O)[C@H](OC(=O)[C@]23CCC(C)(C)C[C@H]2C2=CCC4[C@@]5(C)CC[C@H](O[C@@H]6O[C@H](C(=O)O)[C@@H](O)[C@H](O[C@@H]7OC[C@@H](O)[C@H](O)[C@H]7O)[C@H]6O[C@@H]6O[C@H](CO)[C@H](O)[C@H](O)[C@H]6O)[C@@](C)(C=O)C5CC[C@@]4(C)[C@]2(C)CC3)O[C@@H]1C (some centres undefined),inactive,,
C/C=C(\C)C(=O)O[C@@H]1CC2[C@@H](CC=C3C[C@@H](O[C@H]4C[C@H](OC)[C@H](O[C@H]5C[C@H](OC)[C@H](O[C@@H]6O[C@H](C)[C@@H](O[C@H]7C[C@H](OC)[C@H](O[C@@H]8O[C@H](CO)[C@@H](O)[C@H](O)[C@H]8O)[C@@H](C)O7)[C@H](OC)[C@H]6O)[C@@H](C)O5)[C@@H](C)O4)CC[C@@]32C)[C@@]2(O)CC[C@H](C(C)=O)[C@@]12C (some centres undefined),,-3.87,
C=C(CCC1=C(C)[C@H]2[C@H](CC3[C@@H]4CC=C5C[C@@H](O)C[C@@H](O)[C@]5(C)C4[C@H](O)C[C@@]32C)O1)CO[C@@H]1O[C@H](CO)[C@@H](O)[C@H](O)[C@H]1O (some centres undefined),,0.743,
C[C@@H]1CC[C@@]2(OC1)O[C@H]1C[C@H]3[C@@H]4CC=C5C[C@@H](O)CC[C@]5(C)[C@H]4CC[C@]3(C)[C@H]1[C@@H]2C,,-1.68,
COC1=CC(=O)CC(C)C12Oc1cc(OC)cc(O)c1C2=O (centres undefined),inactive,,

Structure (SMILES),outcome,max response [%],Potency
CC(C)(C)NS(=O)(=O)c1cncc(-c2cc(F)c3nc(N)nn3c2)c1,,3.5,
CC(C)=CCc1cc(C(O)C2NC(=O)CNC(=O)C(Cc3c[nH]c4ccccc34)NC(=O)C3CCCN3C(=O)CNC(=O)C(C(C)C)NC(=O)CNC2=O)ccc1O (centres undefined) (cyclo(G[X4]GVGPW); configuration not given here),inactive,,
Cc1cc(N2CCN([C@@H]3CN[C@H](C(=O)N4CCSC4)C3)CC2)n(-c2ccccc2)n1,,-22.8,
CC(=O)N1CCN(Cc2ccc([C@H](C)Nc3nccc(N4C(=O)OC[C@@H]4C(C)C)n3)cc2)CC1,,-9.86,
C/C(=C\CCC(C)CCO)C(=O)OC1(C)CCC2C(C(=O)O)=COC(OC3OC(CO)C(O)C(O)C3O)C21 (centres undefined),inactive; activator,,
Cc1cc(C(N)=O)ccc1-n1c(CCC(=O)O)ccc1-c1ccc(-n2ccnc2)cc1,,-2.74,
NC(=O)c1csc(C2OC(CO)C(O)C2O)n1 (centres undefined),,-7.35,
COc1c2c(c(CO)c3c1C(=O)OC3)OC1(C)CCC3(O)C(C)(C)OC(=O)CCC3(C)C1C2 (centres undefined),,-8.25,
CC1=C(C)C(=O)OC(C(C)C2CCC3C4CC=C5CC(OC6OC(COC7OC(CO)C(O)C(O)C7O)C(O)C(O)C6O)CC(O)C5(C)C4CCC23C)C1 (centres undefined),,3.09,
O=C(NCc1cccc(O)c1)c1cc2cc(F)ccc2[nH]1,,-0.959,
CCOc1cc(CC(=O)NC(CC(C)C)c2ccccc2N2CCCCC2)ccc1C(=O)O (centres undefined),inactive,,
CC1(C)CC2C(C1)C(C)(O)C13CC1(COC3=O)C2O (centres undefined),,-6.54,
NC1(C(=O)NC(CCO)c2ccc(Cl)cc2)CCN(c2ncnc3[nH]ccc23)CC1 (centres undefined),inactive,,
COC(=O)c1ccnc(-c2cc(C(=O)NCCc3ccccc3)ccn2)c1,,1.58,
COc1cc(OC)c(/C=C/S(=O)(=O)Cc2ccc(OC)c(NCC(=O)O)c2)c(OC)c1,,,146 nM (active)
COC(=O)c1cc(OC)cc(OC)c1C(=O)c1c(OC)cc2c(c1O)C1CCCC(C)(O2)O1 (centres undefined),inactive,,
O=C(O)CC1CCC(c2ccc(-c3ccc4nc(C(=O)NCc5ccc(OC(F)(F)F)cc5)cn4c3)cc2)CC1 (centres undefined),,-0.598,
COc1cc2occc2c(O[C@@H]2O[C@H](CO)[C@@H](O)[C@H](O)[C@H]2O)c1CCC(=O)O,,1.36,
O=C(Nc1nc2ccccc2n1CCc1ccccc1)c1ccccc1,,-1.28,
